JMJD2A Tudor: inhibitors of human JMJD2A Tudor domain; Potency, µM (series often up to 114 µM), for the others: at the highest dose activity change, negative = inhibition, usual class: inhibitors; 390,000 tested, 4.4% active; O75164; AlphaScreen JMJD2A-Tudor / H3K4me3 peptide binding; further: on the % scale 0 is the no-effect control and ±100 the full control effect; nearly all actives have a fitted effect of over 50% in size
Target sequence (O75164 whole entry, looked up, the tested form may be a part): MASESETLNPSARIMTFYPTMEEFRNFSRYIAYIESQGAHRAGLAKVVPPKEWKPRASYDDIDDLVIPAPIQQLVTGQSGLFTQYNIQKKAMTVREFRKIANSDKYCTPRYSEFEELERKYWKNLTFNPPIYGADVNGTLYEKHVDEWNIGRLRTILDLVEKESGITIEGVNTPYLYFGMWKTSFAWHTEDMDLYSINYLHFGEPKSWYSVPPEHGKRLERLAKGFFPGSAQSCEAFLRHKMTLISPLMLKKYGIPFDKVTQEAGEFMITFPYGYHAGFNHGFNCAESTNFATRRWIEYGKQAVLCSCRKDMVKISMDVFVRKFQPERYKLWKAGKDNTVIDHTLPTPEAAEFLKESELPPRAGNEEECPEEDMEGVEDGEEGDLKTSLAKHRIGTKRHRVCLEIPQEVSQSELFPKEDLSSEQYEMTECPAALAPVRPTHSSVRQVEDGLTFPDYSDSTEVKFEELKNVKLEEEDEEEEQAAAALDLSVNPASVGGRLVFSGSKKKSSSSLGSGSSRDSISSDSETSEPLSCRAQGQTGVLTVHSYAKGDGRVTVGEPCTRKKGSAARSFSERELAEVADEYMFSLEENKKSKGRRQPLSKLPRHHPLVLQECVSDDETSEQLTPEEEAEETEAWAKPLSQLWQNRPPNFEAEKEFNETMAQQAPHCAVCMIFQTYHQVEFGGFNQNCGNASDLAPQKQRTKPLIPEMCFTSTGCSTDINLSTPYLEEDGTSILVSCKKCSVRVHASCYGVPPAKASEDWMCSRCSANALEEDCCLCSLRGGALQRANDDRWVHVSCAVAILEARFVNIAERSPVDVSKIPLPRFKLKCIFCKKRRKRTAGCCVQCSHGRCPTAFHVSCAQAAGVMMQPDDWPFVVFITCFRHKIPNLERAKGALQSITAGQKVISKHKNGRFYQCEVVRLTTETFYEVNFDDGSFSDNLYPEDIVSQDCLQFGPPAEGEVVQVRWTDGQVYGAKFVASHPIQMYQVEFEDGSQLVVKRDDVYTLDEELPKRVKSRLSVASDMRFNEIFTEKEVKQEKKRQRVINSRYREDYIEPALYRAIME
HP1b chromo inh: inhibitors of HP1-beta chromodomain binding to methylated histone tails; P83916; AlphaScreen HP1-beta / biotin-H3K9me3 peptide binding; Potency, µM (highest dose often 114 µM), for the others: at the top dose activity change, negative = inhibition, most hits filed as inhibitors; 390,000 tested, 0.56% active; AID 540317; further: nearly all actives have a fitted effect of over 70% in size
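HP1-beta protein (50 nM final) preincubated 30 min at room temperature with biotinylated H3(1-18)K9me3 peptide (50 nM) in PBS pH 7.4, 0.01% Tween-20, then compound added for 30 min. AlphaScreen streptavidin donor/nickel chelate acceptor beads (10 ug/mL final), 30 min dark, luminescence read.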
L3MBTL1 block: blocks human L3MBTL1 | Potency, µM (highest dose often 57.1 µM), for the others: top-dose activity, negative = inhibition, most hits filed as inhibitors | AlphaScreen L3MBTL1–H3K9me1 peptide binding | 230,000 tested, 0.66% active | AID 485360; further: on the % scale 0 is the no-effect control and ±100 the full control effect; nearly all actives have a fitted effect of over 60% in size
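L3MBTL1 50 nM + b-AHA-H3(1-15)K9me1 75 nM, 30 min RT; compound added, 30 min RT; streptavidin donor/Ni-chelate acceptor beads 10 ug/mL each final, 30 min RT dark; AlphaScreen read.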
BAZ2B block: blocks human BAZ2B | Q9UIF8 | AlphaScreen BAZ2B-H3K14Ac peptide displacement | Potency, µM (highest dose often 114 µM), without a hit: at the top dose activity change, negative = inhibition, usual class: inhibitors | 360,000 tested, 4.4% active | AID 504333; further: on the % scale 0 is the no-effect control and ±100 the full control effect; nearly all actives have a fitted effect of over 60% in size
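Protein-peptide AlphaScreen: BAZ2B 50 nM, b-H3K14Ac 50 nM, 1x PBS pH 7.4 + 0.01% Tween-20. Preincubation 30 min RT; cpd 30 min RT (top 110 uM); beads 20 min RT, light-protected.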
Sfp PPTase inh: Sfp phosphopantetheinyl transferase inhibition; Q9F4F7; Biochemical Sfp PPTase activity, qHTS; Potency, µM, inactives show largest response in the series, negative = inhibition, hits mostly inhibitors; 310,000 tested, 3.5% active;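 further: the enzyme is Sfp with the accession as filed and its product quenches rhodamine fluorescence; 0% = enzyme reaction without inhibitor and -100% = no enzyme wells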
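With Hepes-Na pH 7.6 buffer containing 10 mM MgCl2, Sfp (15 nM) modified BHQ-2-YbbR (12.5 uM) using rhodamine-CoA (5 uM). Two reads 30 minutes apart at 525/598 nm yielded each well's rate.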
G9a block: blocks human histone lysine methyltransferase G9a; Q96KQ7; G9a H3K9 monomethylation, AlphaScreen, 2 h; Potency, µM (titrated, usually from 102 µM), for inactives: at the highest dose activity, negative = inhibition, actives largely listed as inhibitors; 350,000 tested, 8.8% active; further: on the % scale 0 is the no-effect control and ±100 the full control effect; nearly all actives have a fitted effect of over 75% in size
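Readings reflect AlphaScreen signal from monomethyl-H3K9 antibody detection. HMT at 20 nM; substrate b-H3K9 500 nM; cofactor SAM 20 uM; 2 h RT reaction; compounds tested as titrations in qHTS with 15 min preincubation.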
The depositor's hits bear a star; ? = inconclusive; / = no result shown; ! = not active in a repeat; [ ] = another dose, or the depositor's remark. Sampled rows, rich in hits. Any-hit rate of the full collection: about 12%. The call rests on the fitted dose curve; in most records, active means well fitted curve in the direction sought with a large enough effect; inconclusive means small, poorly fitted or top-dose-only effect, or another doubt; inactive means no such curve, though single readings can be large; an effect the other way counts as inactive or inconclusive. Potency means the concentration at half of the fitted maximal effect.

SMILES | JMJD2A Tudor | HP1b chromo inh | L3MBTL1 block | BAZ2B block | Sfp PPTase inh | G9a block
O=C(O)c1ccc(Nc2ncc([N+](=O)[O-])cc2[N+](=O)[O-])cc1 | -21% | -3% | -11% | ? | -20% | 45µM*
CSc1nc(N)c2ncn([C@@H]3O[C@H](COP(=O)(O)OP(=O)(O)O)C(O)[C@H]3O)c2n1 (some centres not stated) | / | / | / | / | / | 9.5µM*
O=C1c2ccccc2C(=O)N1CC#CCN1CCN(C(c2ccccc2)c2ccccc2)CC1 | ? | -6% | / | 50µM* | -18% | ?
O=C(O)c1ccc(N2CCCCC2)cc1 | -7% | 26% | / | 10% | -1% | 12%[59 µM]
CCN(CC)CCNC(=O)c1cn(-c2ccccc2)nc1-c1cccs1 | -3%[57.1 µM] | 40% | / | ? | 4% | 0%
Cc1noc2ncnc(Oc3ccc(Cl)cc3Cl)c12 | 56µM* | 11% | 2%[11.4 µM] | 13% | 15% | 5%
S=C(Nc1ccccc1Cl)N1CCOCC1 | -9% | 14% | 11% | -7% | -1% | 9%[59 µM]
CCOCC(=O)Nc1nc2ccccc2s1 | -3% | 42% | 1% | 14% | 50µM* | 5%[59 µM]
CC(=O)N1CCc2c(sc3c2c(=O)n(-c2ccccc2)c(=O)n3CC(=O)Nc2ccccc2C)C1 | -10% | 18% | / | -15% | / | -13%[59 µM]
O=C(NC1=C(Nc2ccc(F)cc2)C(=O)c2ccccc2C1=O)c1ccc(Cl)cc1 | -13% | ? | -27% | -37% | -2% | 5µM*
Cc1ccc(NC(=S)NNC(=S)NCc2ccccc2)cc1 | ? | -9% | -6% | -23% | 56µM* | ?
CC(=O)c1ccc(NC(=O)CC(NCCC2=CCCCC2)C(=O)O)cc1 (configuration not stated) | 13µM* | -15% | 4% | -6% | -2% | ?
CC(=O)Nc1c(C)nn(-c2ccccc2)c1N1CCC(C(=O)NCc2ccc(Cl)cc2)CC1 | -6% | 29%[57 µM] | / | 2% | / | 3%[59 µM]
O=C(NCc1ccc2c(c1)CCN2C(=O)c1ccncc1)c1ccc(Cl)cc1 | -17% | 19% | / | -9% | / | 5%[59 µM]
Cc1cccc(S(=O)(=O)Nc2ccc3c(c2)OCCO3)c1 | -32% | 5% | 2% | 0% | 9% | /
CCOC(=O)c1[nH]cnc1C(=O)Nc1ccc([N+](=O)[O-])cc1 | ? | 14% | / | ? | 11% | 79µM*
O=[N+]([O-])c1cc(-c2cnc3ccccc3n2)ccc1Oc1ccc(Cl)cc1 | -33% | 10% | -6% | ? | -13% | 14µM*
CCOc1ccc(S(=O)(=O)NN=C2CCN(C(C)=O)CC2)cc1 | -12% | 37% | / | 2% | 13% | 50µM*
CN1CCN(CCC(=O)N/N=C/c2ccccn2)CC1 | 7.9µM* | 7% | 15% | ? | -38% | 1.3µM*
Cc1cc(NC(=O)CCN2CCN(C)CC2)ccc1Br | 89µM* | 33% | 1%[2.29 µM] | -1% | 3% | 13%[0.501 µM]
O=C(c1ccccc1)c1ccccc1N1C(=O)C=CC1=O | 18µM* | 11µM* | -7% | -28% | 1.3µM* | 0.79µM*
O=C(O)c1ccc(COc2ccc3c4c(c(=O)oc3c2)CCC4)o1 | ? | -22% | ? | ? | -19% | 40µM*
CCCS(=O)(=O)N1CC(=O)N(c2ccccc2F)C(C)(C(=O)NC2CCCCCC2)C1 (configuration not stated) | -1% | 37% | / | 0% | / | 2%[59 µM]
CCOC(=O)c1ccc(NC(=O)C2CCCN(c3ncnc4onc(-c5ccc(F)cc5)c34)C2)cc1 (configuration not stated) | 3% | 32% | / | 6%[57.1 µM] | / | -3%[59 µM]
Cc1ccc(C(=O)NCCn2cc(SCC(=O)Nc3nnc(C)s3)c3ccccc32)cc1 | -22% | 36% | / | -6% | -16% | 50µM*
SMILES | JMJD2A Tudor | HP1b chromo inh | L3MBTL1 block | BAZ2B block | Sfp PPTase inh | G9a block
C=C(C)C1COc2cc3oc(=O)ccc3cc2O1 (configuration not stated) | / | / | / | / | 11% | -32%[2.33 µM]
CCc1ccc(NC(=O)Cn2c(=O)n(Cc3ccco3)c(=O)c3cccnc32)cc1 | 3% | 14% | / | -1% | / | -19%[59 µM]
CC1=C(C(=O)Nc2ccccc2C)C(c2cccs2)n2nc(SCc3ccccc3)nc2N1 (configuration not stated) | -5% | 34% | / | -18% | / | 2%[59 µM]
Oc1ccc(-c2nc(-c3ccccc3)c(-c3ccc(Br)cc3)[nH]2)cc1 | ? | -12% | / | ? | / | -10%[59 µM]
Cc1ccc(Nc2sc(C(=O)c3ccccc3)c(N)c2S(=O)(=O)c2ccccc2)c(C)c1 | -23% | 25% | / | -22% | / | -23%[59 µM]
Cc1cccc(C(=O)NC(=S)NNC(=O)c2ccc(Cl)cc2)c1 | -18% | -3% | 5% | 2% | -2% | 40µM*
COc1ccc(Cn2c(=O)[nH]c3cc(C(=O)NCCCN4CCCCC4)ccc3c2=O)cc1 | -11% | 30% | 2% | 1% | 8% | -7%[2.33 µM]
CCc1ccc(CNC(=O)CSc2cc(=O)n(C)c3ccc(Cl)cc23)cc1 | -12% | -3% | / | -13% | / | 3%[59 µM]
Cc1ccc(S(=O)(=O)N/N=C/c2cccc(OC3CSC3)c2)cc1 | -23% | 15% | -12% | -5% | -2% | 8.9µM*
COc1cc(C2=N/C(=C\c3ccccc3)C(=O)O2)cc(OC)c1OC | / | / | / | / | 12% | /
CN(C)CCCOc1ccc2c(c1)Sc1ccccc1CC2=O | -19% | 16% | 14% | 13% | 22µM* | -27%[59 µM]
CSc1cccc(NC(=O)C2CCCN(C(=O)c3cnn(-c4ccc(F)cc4)c3-n3cccc3)C2)c1 (configuration not stated) | -26% | -20% | / | -14% | / | -36%[59 µM]
O=C(CSc1nc2ccccc2[nH]1)N1CCN(S(=O)(=O)c2ccc(Cl)cc2)CC1 | -10% | 42% | / | 1% | -23% | 35µM*
COc1ccc(Sc2nc(-c3ccccn3)ncc2OC)cc1 | ? | 28% | 3.5µM* | 28µM* | -8% | 0%
O=c1cc(-c2ccccc2)n2c(SCc3ccc(Br)cc3)nnc2[nH]1 | -22% | 46% | / | -3% | / | ?
CCC(C)NCCCCOc1ccc(Br)cc1 (configuration not stated) | 1.6µM* | ? | 6% | ? | -13% | 8.9µM*
COc1ccccc1/C=N/NC(=O)c1c(-c2ccccc2)noc1C | -16% | 27% | / | 28% | 20% | 10%[12.7 µM]
Cc1nc2ccc(NC(=O)/C=C/C(=O)O)cc2nc1C | -14%[57.1 µM] | 7% | / | 1% | -29% | -31%
COc1ccc(C2CC(=O)N(CCCN(C)CCc3ccc(OC)c(OC)c3)C2)cc1 (configuration not stated) | 100µM* | ? | / | 89µM* | ? | ?
COc1ccc(C#CC2C=CC(Oc3cc(C)cc(C)c3)C(CO)O2)cc1 (configuration not stated) | / | / | / | / | 27% | /
Cc1ccc2c(c1)c(C)c(C)n2CC(O)Cn1nc(C)cc1C (configuration not stated) | ? | -24% | -3% | -51% | 17% | 45µM*
Clc1ccc(OCCCCN2CCCCC2)cc1 | 1µM* | ? | / | 50µM* | -20% | 10µM*
COc1ccc(C(=O)N2CCC(C(=O)N3CCN(c4ccccc4)CC3)CC2)cc1 | -6% | 22% | / | / | / | /
CCOC(=O)C(C(=O)OCC)C(Nc1ccccc1)c1ccccc1 (configuration not stated) | -18% | 29% | 1% | 2% | -5% | 3%[59 µM]
CCN(CC)CCOC(=O)c1ccc(N/C=C(/C#N)c2nc(-c3ccc(OC)c(OC)c3)cs2)cc1 | 35µM* | 14µM* | / | -33% | ? | 1.6µM*

From PubChem
